Screening data (PubChem)
CHT PAM – human CHT allosteric activation | Q9GZV3 | CHT-expressing cells, membrane potential dye, choline EC20; active compounds read high; LV-AA mutant CHT in HEK293 cells | B-score at 10 µM | actives 0.49% (n = 310,000) | AID 488977;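 active means initial fluorescence not abnormally high and integrated response B-score, plate-corrected, over 3 SD above library mean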
CHT block – inhibitors of human choline transporter CHT; Q9GZV3; actives 0.86% (n = 310,000); CHT-expressing cells, membrane potential dye, choline response; active compounds read low; B-score at 10 µM;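 active means B-score over 3 SD under the library average, and starting fluorescence ratio not unusually high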;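 further: choline stimulus applied at its EC90 after an EC20 pre-addition; B-score computed on integrated fluorescence ratio after choline addition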
EP2 antag – blocks the human prostaglandin E2 receptor EP2 | inhibition, % at 25 µM | AID 1422 | actives 0.52% (n = 260,000) | P43116 | C6 glioma cells expressing human EP2, cAMP TR-FRET; cells stimulated with saturating PGE2;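 active means percent inhibition above 40 after rounding to a whole number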;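 further: rat C6 glioma host cells with rolipram phosphodiesterase inhibitor present; the protocol text gives 20 µM as final concentration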
Target sequence (P43116 whole entry, looked up): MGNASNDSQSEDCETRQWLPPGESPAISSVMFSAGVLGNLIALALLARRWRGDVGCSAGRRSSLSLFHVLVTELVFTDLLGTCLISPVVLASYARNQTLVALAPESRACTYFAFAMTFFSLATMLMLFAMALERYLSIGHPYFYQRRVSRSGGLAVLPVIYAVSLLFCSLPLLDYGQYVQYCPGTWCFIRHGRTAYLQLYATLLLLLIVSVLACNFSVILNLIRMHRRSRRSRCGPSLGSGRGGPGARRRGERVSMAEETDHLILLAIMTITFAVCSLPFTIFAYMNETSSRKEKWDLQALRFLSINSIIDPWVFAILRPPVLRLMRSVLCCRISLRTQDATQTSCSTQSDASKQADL
EP2 mod – modulates human prostaglandin E2 receptor EP2 signaling; AID 940; actives 0.83% (n = 260,000); induction, % at 25 µM; EP2-expressing cells, cAMP HTRF FRET, PGE2 co-stimulation; P43116;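 active means compounds whose cAMP rise, as percent of the full-agonist control response, exceeds 60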;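 further: rat C6 glioma line stably carrying human EP2 under a CMV promoter; the protocol text gives 20 µM as final concentration; 100% = response of wells given 1 µM PGE2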
EP2 cAMP induct – EP2 receptor cAMP induction, counter-screens negative; shares compounds with EP2 mod; C6 glioma EP2 cells, cAMP HTRF induction; plus low (about EC15) PGE2 agonist; calls only at 20 µM (by protocol); actives 47% (n = 1,300);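 active means cAMP induction above 50% in the main assay while under 30% in all four parallel counter assays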;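 further: rat C6 glioma cells stably expressing human EP2 receptor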
Starred values were filed as active, the others as inactive. This is a sample that favours compounds with a hit; in the whole collection about 2% have one here.

What do the screens show for `CC(CO)(CO)N=Cc1cc(I)cc(I)c1O`?
EP2 antag: 44.1*; EP2 mod: 39.1

Results for CCCC(=O)Nc1ccccc1Sc1ncnc2scc(-c3ccccc3)c12 ?
CHT PAM: inactive; CHT block: inactive; EP2 antag: 6.4; EP2 mod: 67.9*; EP2 cAMP induct: inactive

What do the screens show for `CSc1nc(Oc2ccccc2)c2sccc2n1`?
CHT PAM: inactive; CHT block: inactive; EP2 antag: 5.6; EP2 mod: 66.3*; EP2 cAMP induct: active

What do the screens show for `CCN1CCN(c2ccc(NC(=O)c3ccccc3F)cc2)CC1`?
EP2 antag: 59.5*; EP2 mod: -41.3

How did CC1=CC(C)(C)n2c(O)c(N=N)c3c(C)ccc1c32 do in these assays?
CHT PAM: inactive; CHT block: inactive; EP2 antag: 10.9; EP2 mod: 81.8*

How did C=CCN1C(=O)/C(=C/c2ccc(O)c(OC)c2)S/C1=N/c1nccs1 do in these assays?
CHT PAM: inactive; CHT block: inactive; EP2 antag: 6.2; EP2 mod: 69.8*; EP2 cAMP induct: active

How did CCC(c1nnnn1Cc1ccco1)N(Cc1cc2cc(C)cc(C)c2[nH]c1=O)CC1CCCO1 (stereo unspecified) do in these assays?
CHT PAM: inactive; CHT block: inactive; EP2 antag: 12.6; EP2 mod: 82.4*; EP2 cAMP induct: inactive

What do the screens show for `COc1ccc(-c2nnc3ccc(SCC(=O)Nc4nc5ccccc5s4)nn23)cc1OC`?
CHT PAM: inactive; CHT block: inactive; EP2 antag: 17.3; EP2 mod: 65.9*; EP2 cAMP induct: inactive

What do the screens show for `CCN1CCN(c2ccc(NC(=O)c3ccccc3OC)cc2Cl)CC1`?
EP2 antag: 19.7; EP2 mod: -37.8

What do the screens show for `O=C(NCc1cccnc1)c1cc(-c2ccccc2Cl)on1`?
EP2 antag: 9.6; EP2 mod: -84.0

Results for O=C(NC1CCN(Cc2ccccc2)CC1)c1ccc(S(=O)(=O)NCc2ccco2)cc1 ?
CHT PAM: inactive; CHT block: inactive; EP2 antag: 6.3; EP2 mod: -41.0

What do the screens show for `CSc1ccccc1NC(=O)COc1ccc(Cl)cc1C`?
CHT PAM: inactive; CHT block: inactive; EP2 antag: 12.2; EP2 mod: 66.5*; EP2 cAMP induct: active

How did COc1cc(S(=O)(=O)N2CCOCC2)ccc1Cl do in these assays?
EP2 antag: 5.4; EP2 mod: 0.7

What do the screens show for `Cc1nn(C)cc1S(=O)(=O)Nc1ccc2c(c1)oc(=O)n2C`?
EP2 antag: 6.3; EP2 mod: -40.9

What do the screens show for `COc1cccc(C(=O)Nc2cccc(OCC(=O)O)c2)c1`?
CHT PAM: inactive; CHT block: inactive; EP2 antag: 5.6; EP2 mod: 92.6*; EP2 cAMP induct: active

Results for Cc1ccc(S(=O)(=O)N2CCCC2C(=O)N2CCCCCC2)cc1 (stereo unspecified) ?
CHT PAM: inactive; CHT block: inactive; EP2 antag: 7.6; EP2 mod: -1.3

What do the screens show for `CCOC(=O)c1c(-c2ccccc2)oc2ccc(OCC(=O)O)cc12`?
CHT PAM: inactive; CHT block: inactive; EP2 antag: 11.2; EP2 mod: 68.3*

What do the screens show for `COc1ccc(S(=O)(=O)N(Cc2cccs2)C2CCCC2)cc1`?
CHT PAM: inactive; CHT block: inactive; EP2 antag: 4.8; EP2 mod: 80.6*; EP2 cAMP induct: active

Results for CC(C)NC(=S)N/N=C1\CCCCC1C1CCCCC1 (stereo unspecified) ?
CHT PAM: inactive; CHT block: inactive; EP2 antag: -0.3; EP2 mod: 80.5*; EP2 cAMP induct: active

Results for CCOC(=O)c1cnc(Nc2nc3ccccc3o2)nc1N ?
EP2 antag: 8.6; EP2 mod: -71.5

What do the screens show for `COCCNC(=O)CSc1cc(=O)n(C)c2cc(Cl)ccc12`?
CHT PAM: inactive; CHT block: inactive; EP2 antag: 13.2; EP2 mod: 16.6

How did O=C(CN1CCN(Cc2ccccc2)CC1)Nc1ccccc1-c1ccccc1 do in these assays?
CHT PAM: inactive; CHT block: inactive; EP2 antag: 18.2; EP2 mod: 65.8*; EP2 cAMP induct: inactive

What do the screens show for `Cn1c2ccc(F)cc2c2ncn(CCN3CCOCC3)c(=O)c21`?
CHT PAM: inactive; CHT block: inactive; EP2 antag: 9.9; EP2 mod: 24.4

How did Cc1ccc(C)c2[nH]c(=O)c(CN(CCN3CCOCC3)Cc3nnnn3C(C)(C)C)cc12 do in these assays?
EP2 antag: 4.6; EP2 mod: -26.0

How did COc1ccc2c(c1)c1nc3ccccc3nc1n2CCCN1C(=O)c2ccccc2C1=O do in these assays?
CHT PAM: inactive; CHT block: inactive; EP2 antag: 14.2; EP2 mod: 5.3

What do the screens show for `COc1cccc2c1c(NC(=O)c1cc(C)on1)nn2C`?
CHT PAM: inactive; CHT block: inactive; EP2 antag: 10.9; EP2 mod: -15.2

How did CSc1ccccc1-c1n[nH]c(=S)o1 do in these assays?
EP2 antag: 46.4*; EP2 mod: 38.4

Results for Cn1ncc(S(=O)(=O)Cc2ccccc2)c(Cl)c1=O ?
CHT PAM: inactive; CHT block: inactive; EP2 antag: 88.8*; EP2 mod: -33.0

What do the screens show for `COc1cc(CCC(=O)NCc2ccc(Cl)cc2)cc(OC)c1OC`?
CHT PAM: inactive; CHT block: inactive

How did O=C(O)COc1ccc(/C=C/c2ccc3cccc([N+](=O)[O-])c3n2)cc1 do in these assays?
CHT PAM: inactive; CHT block: inactive; EP2 antag: 6.1; EP2 mod: 89.2*; EP2 cAMP induct: active

Results for C[n+]1cn(CC(O)COCc2ccccc2)c2ccccc21 (stereo unspecified) ?
CHT PAM: inactive; CHT block: inactive; EP2 mod: 13.9

What do the screens show for `COC(=O)c1ccc(Nc2cc(C)nc3ccc(C)cc23)cc1`?
CHT PAM: inactive; CHT block: inactive; EP2 antag: 17.6; EP2 mod: -44.0

Results for Oc1ccccc1-c1nc(N2CCCC2)c2ccccc2n1 ?
CHT PAM: inactive; CHT block: inactive; EP2 antag: 7.8; EP2 mod: 74.9*; EP2 cAMP induct: inactive

Results for O=C(/C(=C/O)N=Nc1ccccc1)c1ccc(Cl)cc1 ?
CHT PAM: inactive; CHT block: inactive; EP2 antag: 1.4; EP2 mod: 73.1*; EP2 cAMP induct: active

What do the screens show for `CCOc1ccccc1NC(=O)CSc1nnc2c3c4c(sc3ncn12)CC(C)CC4` (stereo unspecified)?
EP2 antag: 11.1; EP2 mod: -50.1

What do the screens show for `Cc1ccc(Cn2ccc(=O)c(OCc3c(Cl)cccc3Cl)c2C)cc1`?
CHT PAM: inactive; CHT block: inactive; EP2 antag: 8.3; EP2 mod: 66.6*; EP2 cAMP induct: active

What do the screens show for `CCn1nc(C)c(CCC(=O)N2CCN(Cc3ccccc3F)C[C@@H]2C(C)C)c1C`?
EP2 mod: -40.3
